Reference: the supplement of paper PMC3334620
Whole data set: some 33,000 sequences, median “E-score (-0.5 to 0.5)” near -0.036, cut for the highest 2% near 0.37. Shown is part of a subset that was picked to be rich in the highest values.

target: T1, Yer064c (UniProt P40041); assay: PBM E-score (8-mer binding enrichment) (E-score (-0.5 to 0.5)); higher = stronger / more preferred TF binding; conditions: protein concentration: 200 nM; construct: GST-full length
T1 sequence: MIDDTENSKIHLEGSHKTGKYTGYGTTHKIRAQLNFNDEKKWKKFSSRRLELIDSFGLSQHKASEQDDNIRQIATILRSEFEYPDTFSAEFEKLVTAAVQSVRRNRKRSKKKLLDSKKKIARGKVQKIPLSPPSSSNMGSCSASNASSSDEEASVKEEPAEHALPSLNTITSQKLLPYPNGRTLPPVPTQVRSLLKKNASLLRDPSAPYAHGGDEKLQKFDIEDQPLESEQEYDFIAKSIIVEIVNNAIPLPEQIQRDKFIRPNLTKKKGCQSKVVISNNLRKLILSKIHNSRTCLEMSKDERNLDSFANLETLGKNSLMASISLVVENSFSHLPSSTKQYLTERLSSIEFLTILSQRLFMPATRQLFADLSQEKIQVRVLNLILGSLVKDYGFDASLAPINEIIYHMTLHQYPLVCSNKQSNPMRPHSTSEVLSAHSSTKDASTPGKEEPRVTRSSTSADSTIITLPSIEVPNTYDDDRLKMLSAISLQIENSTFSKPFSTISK
Method: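 Universal 'all 10-mer' protein binding microarrays (Agilent AMADID 015681) probed with GST-tagged S. cerevisiae TFs (full-length or DBD) made by in vitro transcription/translation (PURExpress), about 100-200 nM. Bound TF was detected with fluorescent anti-GST. Each ungapped 8-mer (which stands for itself and its reverse complement) is scored by the PBM enrichment score (E-score), a modified Wilcoxon-Mann-Whitney statistic from -0.5 to +0.5, computed with the Universal PBM Analysis Suite. Scale: above 0.35 generally sequence-specific binding.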

Sequence | PBM E-score
ACCTCCTA | -0.134
AGTCACTA | 0.469
CGTCTTCC | -0.0994
CGTTATCC | -0.11
AATCAAGT | 0.268
CGTCATAA | -0.00764
GACTATCC | 0.404
CGTCAACA | -0.189
GATCATCA | 0.142
CAAAGCCG | -0.176
ATTAATTG | 0.238
ACATGAGT | 0.375
AAGAGTGG | -0.242
GGCCTACA | -0.0963
CTCACTCC | 0.0635
GAAGATCA | 0.02
CCAGAGGC | -0.335
CGAGTCTA | 0.132
GTAGTCAC | 0.479
AGGCATCG | -0.125
CGAGCCGC | -0.00093
CGTAGTAA | -0.0636

Sequence | PBM E-score
AGAAGACC | -0.209
AATAGAAA | -0.119
ACCAGTCA | 0.369
AATACCAG | -0.0862
CACTCTGC | -0.0532
ATGAGTTC | 0.327
GGTAGTCA | 0.479
CGTCATTC | -0.0565
AGTAGTCC | 0.302
AAGAATAG | 0.0215
AGTCTTTC | 0.372
AGAGTCGA | 0.291
GAGCACAA | 0.0121
CTAGAGGC | -0.0949
GTAACTTA | 0.166
ATGCCGAG | -0.0321
CTATAGTA | 0.0624
TACTCTGA | 0.156
AGATTTAA | 0.2
CGACTCAC | 0.468
AACTACTA | -0.0232
CAGGAGTA | 0.0894

Sequence | PBM E-score
CGCTACGC | -0.323
ATTTTCAG | -0.135
TCCACAAA | 0.0257
AAACCACA | -0.0212
ACTCATAC | 0.393
CGATTAAA | 0.249
AAGTGATT | 0.394
CACGACGA | 0.044
AATCATGG | 0.42
CACTACGC | -0.197
AGGATGTC | 0.00214
ACGACTGA | 0.321
GACTAAGC | 0.42
CACTCACA | 0.0403
ATTTGGTG | -0.0429
AGTCGTAG | 0.406
TACGACTA | 0.415
GCTGACGA | 0.129
GGACTCAC | 0.43
ACTTGACT | 0.412
ACTCACTG | 0.374
AGTTTAGG | 0.0907

Sequence | PBM E-score
CGTCAGTC | 0.291
ATACAAGC | -0.123
CGCGTAAC | -0.139
ATGTCTCA | 0.414
ACGTAGTG | -0.132
CACTCACC | 0.207
CGAGAGTA | 0.0908
TACGCAGA | 0.1
AGTACTCC | 0.171
CGTCTTTC | -0.108
CGTAATCC | -0.0532
GCTCATCC | -0.0652
ATCGAGTG | 0.139
ATGGATGG | -0.0396
GCGTCGCA | 0.0193
AACTCTTA | 0.0866
AAGGACTG | 0.184
AAATCACG | 0.264
GAGAGCCA | 0.132
AACTATAC | 0.172
